Test results published in PubChem BioAssay AID1159580 (chemical genetic matrix, 2015).
“And” between values parts separate entries of the source, which are not always exact repeats. Identical values can stand only once. Out of some 5,500 compounds screened, about 2,000 (36%) were called active. About 18% were inconclusive and are not listed. Rule as the data show it: active = normalized growth mostly below about 0.91 (no sharp cut-off); inconclusive = no clear call, values can overlap the other calls; inactive = mostly above about 0.92. The list shows a part of the results.

Assay: chemical genetic growth profiling, strain panel (AID 1159580);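 also: tested at 20 µM; growth read once vehicle control cultures reached saturation at 30 °C; 1 = growth at the plate median or of vehicle wells; lower values mean less growth of the strain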
Settings: S. cerevisiae deletion strains, growth OD

Measured: normalized growth

CCC(=O)O[C@H]1[C@H](O[C@@H]2[C@@H](C)[C@H](O[C@H]3C[C@@](C)(OC)[C@@H](O)[C@H](C)O3)[C@@H](C)C(=O)O[C@H](CC)[C@@](C)(O)[C@H](O)[C@@H](C)C(=O)[C@H](C)C[C@@]2(C)O)O[C@H](C)C[C@@H]1N(C)C
inactive: locus YAL013W, strain DEP1, stronger effect = lower value 0.996 | locus YAL021C, strain ccr4, stronger effect = lower value 0.958 | locus YAL026C, strain drs2, stronger effect = lower value 0.942 | locus YAL030W, strain snc1, stronger effect = lower value 0.984 | locus YBL061C, strain skt5, stronger effect = lower value 0.973 | locus YBR171W, strain sec66, stronger effect = lower value 1.01 | locus YBR229C, strain ROT2, stronger effect = lower value 1.02 | locus YCL029C, strain bik1, stronger effect = lower value 0.988 | locus YCL061C, strain MRC1, stronger effect = lower value 0.949 | locus YCR088W, strain abp1, stronger effect = lower value 1.02 | locus YDL005C, strain med2, stronger effect = lower value 0.984 | locus YDL035C, strain GPR1, stronger effect = lower value 0.915 | locus YDL040C, strain nat1, stronger effect = lower value 1.01 | locus YDL074C, strain BRE1, stronger effect = lower value 0.809 | locus YDL101C, strain DUN1, stronger effect = lower value 0.959 | locus YDL134C, strain PPH21, stronger effect = lower value 0.91 | locus YDL185W, strain tfp1, stronger effect = lower value 1.01 | locus YDL192W, strain arf1, stronger effect = lower value 1 | locus YDR001C, strain nth1, stronger effect = lower value 1.02 | locus YDR069C, strain doa4, stronger effect = lower value 1.04 | locus YDR101C, strain arx1, stronger effect = lower value 1 | locus YDR162C, strain NBP2, stronger effect = lower value 0.944 | locus YDR297W, strain sur2, stronger effect = lower value 0.942 | locus YDR318W, strain mcm21, stronger effect = lower value 0.99 | locus YDR334W, strain swr1, stronger effect = lower value 0.957 | locus YDR388W, stronger effect = lower value 0.972 | locus YDR502C, strain sam2, stronger effect = lower value 1.01 | locus YEL037C, strain rad23, stronger effect = lower value 0.971 | locus YEL061C, strain CIN8, stronger effect = lower value 0.97 | locus YER015W, strain faa2, stronger effect = lower value 0.975 | locus YER016W, strain bim1, stronger effect = lower value 0.965 | locus YER110C, stronger effect = lower value 0.967 | locus YER155C, strain BEM2, stronger effect = lower value 1.03 | locus YER167W, strain BCK2, stronger effect = lower value 0.971 | locus YFR010W, strain ubp6, stronger effect = lower value 0.911 | locus YGL078C, strain dbp3, stronger effect = lower value 0.995 | locus YGL086W, strain mad1, stronger effect = lower value 0.994 | locus YGL167C, strain pmr1, stronger effect = lower value 1 | locus YGL173C, strain kem1, stronger effect = lower value 0.938 | locus YGL227W, strain vid30, stronger effect = lower value 1.01 | locus YGL248W, strain PDE1, stronger effect = lower value 0.918 | locus YGR135W, strain pre9, stronger effect = lower value 0.92 | locus YHR027C, strain rpn1, stronger effect = lower value 1 | locus YHR030C, strain SLT2, stronger effect = lower value 1.02 and 0.875 | locus YHR079C, strain IRE1 (second series), stronger effect = lower value 1.01 | locus YHR079C, strain IRE1, stronger effect = lower value 0.874 | locus YHR094C, strain hxt1, stronger effect = lower value 1.01 | locus YHR129C, strain ARP1, stronger effect = lower value 0.99 | locus YHR200W, strain rpn10, stronger effect = lower value 1.01 | locus YIL073C, strain SPO22, stronger effect = lower value 1.05 | locus YIL125W, strain kgd1, stronger effect = lower value 1.02 | locus YIR030C, strain dcg1, stronger effect = lower value 1.02 | locus YJL092W, strain hpr5, stronger effect = lower value 1.01 | locus YJL095W, strain BCK1 (second series), stronger effect = lower value 0.993 | locus YJL115W, strain asf1, stronger effect = lower value 1.03 | locus YJL134W, strain LCB3, stronger effect = lower value 1.02 | locus YJL154C, strain vps35, stronger effect = lower value 1.01 | locus YJL168C, strain set2, stronger effect = lower value 1.01 | locus YJL187C, strain SWE1 (second series), stronger effect = lower value 0.967
0.975 (inactive) and 0.864 (active): locus YJL095W, strain BCK1, stronger effect = lower value
active: locus YBR009C, strain hhf1, stronger effect = lower value 0.797 | locus YBR021W, strain FUR4, stronger effect = lower value 0.232 | locus YBR023C, strain chs3, stronger effect = lower value 0.894 | locus YBR231C, strain swc5, stronger effect = lower value 0.836 | locus YBR279W, strain paf1, stronger effect = lower value 0.911 | locus YCL011C, strain gbp2, stronger effect = lower value 0.823 | locus YCL016C, strain dcc1, stronger effect = lower value 0.912 | locus YCL069W, strain vba3, stronger effect = lower value 0.899 | locus YDR137W, strain rgp1, stronger effect = lower value 1.18 [resistant] | locus YDR159W, strain sac3, stronger effect = lower value 0.826 | locus YDR195W, strain ref2 1.22 [resistant] | locus YDR335W, strain msn5, stronger effect = lower value 0.877 | locus YDR392W, strain spt3, stronger effect = lower value 0.292 | locus YEL003W, strain gim4, stronger effect = lower value 0.862 | locus YEL061C, strain CIN8 (second series), stronger effect = lower value 0.875 | locus YER111C, strain swi4, stronger effect = lower value 0.867 | locus YER155C, strain BEM2 (second series), stronger effect = lower value 0.32 | locus YGL240W, strain doc1, stronger effect = lower value 0.731 | locus YGL253W, strain hxk2, stronger effect = lower value 0.671 | locus YGR078C, strain PAC10, stronger effect = lower value 0.797 | locus YGR252W, strain gcn5, stronger effect = lower value 0.695 | locus YHR013C, strain ard1, stronger effect = lower value 0.722 | locus YHR142W, strain chs7, stronger effect = lower value 0.7 | locus YIL066C, strain RNR3, stronger effect = lower value 0.8 | locus YJL129C, strain trk1, stronger effect = lower value 0.7 | locus YJL164C, strain tpk1, stronger effect = lower value 0.832 | locus YJL166W, strain qcr8, stronger effect = lower value 0.813 | locus YJR043C, strain POL32, stronger effect = lower value 0.832
